The record followed here is PubChem BioAssay AID686978 (National Center for Advancing Translational Sciences (NCATS), 2013).

Where “and” joins values, the source holds several entries; their conditions need not be identical. Identical values can stand only once. About 64,000 (15%) of roughly 420,000 compounds were called active. Roughly 27% stayed inconclusive and do not appear here. The call rests on the fitted dose curve; in most records, active means well fitted inhibition curve with a large enough effect; inconclusive means small, poorly fitted or top-dose-only effect; inactive means flat fitted curve, though single readings scatter. Only a sample is shown. A call without a number means that no potency is given here. Numbered stars: 1 amine (or outer) side, 2 acyl side, 3 side chain; on linkers, the order of the positions; unused ones are H or OH. Bridge positions count the residues as written; N and C are the ends. Square brackets hold non-standard residues; d marks the D form. Peptide text beside a SMILES is read from it. * marks the point of attachment. X11 = NC1=N[C@@H]([C@H](N[*:1])C(=O)[*:2])C[C@H](O)N1; ΔAla(Z-3-ureido) = NC(=O)N/C=C(\N)C(=O)O; β3hOrn = NCCC[C@H](N)CC(=O)*; Dap = NC[C@H](N)C(=O)O
Potency means the concentration at half of the fitted maximal effect.

The assay can be described thus: qHTS for Inhibitors of human tyrosyl-DNA phosphodiesterase 1 (TDP1): qHTS in cells in absence of CPT. Further: nearly all actives have a fitted effect of over 55% in size. The note with it: DT40 Tdp1-/- hTDP1 cells, no CPT, ATP luminescence, 48 h; activity change, negative = growth inhibition: at 46.2 µM (top of the series). Summed up:
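Cells were dispensed at 400 per well, compounds added by pin tool, plates incubated ≥48 hr at 37 °C, then CellTiter-Glo added for 30 min at room temperature before luminescence reading. Line: DT40 Tdp1-/- complemented with hTDP1; camptothecin omitted.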
(In general: In qHTS, concentration-response curves come from the screen itself.)
For the compound `Cc1noc(C)c1S(=O)(=O)NCCc1ccc(S(N)(=O)=O)cc1`, the Potency entry is “inactive”.

Take `O=C(CN1CCN(c2ccccn2)CC1)NC1CCCCC1`: the Potency result was “inactive”.

On to `CSc1ccc(S(=O)(=O)NCC(=O)OCC(=O)NC2(C#N)CCCCC2)cc1[N+](=O)[O-]`, for which the Potency result was “inactive”.

`CCOc1ccc(CCN2C(=O)C(=O)N([C@@H](Cc3ccc(O)cc3)CN3CCC[C@H]3CN3C(=O)C(=O)NC[C@@H]3CC(C)C)C[C@@H]2Cc2ccccc2)cc1`: the Potency entry was “inactive”.

Consider `O=C(Oc1ccc(C(=S)N2CCOCC2)cc1)c1ccc(F)cc1`, for which the Potency entry was “inactive”.

As for `O=C(OCc1nc2ccccc2[nH]1)C1CCCCC1`, the Potency entry is “inactive”.

Take `Cn1c(=O)c2c(ncn2CC(=O)N/N=C/c2cn[nH]c2-c2ccc(F)cc2)n(C)c1=O`: the Potency entry was “inactive”.

`CCOC(=O)N(Cc1ccccc1)C1CC1`: the Potency entry was “inactive”.

As to `CCCN(CCC)S(=O)(=O)c1ccc(C(=O)N2CC3CCC(CC3)C2)cc1`, the Potency was 23.1 µM (active).

In the case of `COc1cc(C(=O)OCc2ccc([N+](=O)[O-])cc2)cc(OC)c1OC`, the Potency result was “inactive”.

On to `Cc1cccc(N2CCN(C3=C(c4ccccc4)C(=O)c4ccccc43)CC2)c1C`, for which the Potency is 11.6 µM (active).

As to `CCN1CCN(c2nc(Nc3cc(OC)ccc3OC)nc(Nc3cc(OC)ccc3OC)n2)CC1`, the Potency is 23.1 µM (active).

Turning to `COc1ccccc1-c1ccc(C(=O)N(C)C(C)c2ccon2)c(N2CCN(c3ccccc3F)CC2)n1` (stereo not drawn), the Potency result is “inactive”.

As for `CC1(Cc2cccc(C#N)c2)C(=O)Nc2ccc(-c3cccc(C(F)(F)F)c3)cc21` (stereo not drawn), the Potency is 20.6 µM (active).

Regarding `O=C(c1cc(C2CCCCN2S(=O)(=O)c2ccccc2)on1)N1CCOCC1` (stereo not drawn), the Potency entry was “inactive”.

Take `Oc1ccccc1-c1nc(/C=C/c2ccc(F)cc2)no1`: the Potency result is “inactive”.

`O=S(=O)(c1ccc(NC(=S)NN=C(C2CC2)C2CC2)cc1)N1CCOCC1`: the Potency entry is “inactive”.

Take `COc1cccc(N(CC(=O)N2CCc3ccccc3C2)S(C)(=O)=O)c1`: the Potency result was “inactive”.

With `CC(=O)Nc1ccc(NC(=O)CCCNC(=O)c2ccc(Cl)cc2)cc1`, the Potency result was “inactive”.

`Nc1nc(C23CC4CC(CC(C4)C2)C3)cs1`: the Potency entry is “inactive”.

On to `COC(=O)[C@H]1[C@H]2C[C@H]3c4[nH]c5ccccc5c4CCN3C[C@@H]2CC[C@@H]1O`, for which the Potency result was “inactive”.

With `N#CCCN(C(=O)COC(=O)c1ccc2c(c1)OCCO2)c1ccccc1`, the Potency entry is “inactive”.

With `COc1ccc(OCC(=O)N2CCOCC2)cc1`, the Potency result is “inactive”.

For the compound `Cc1ccc(C(=O)N2CCN(S(=O)(=O)N3CCOCC3)CC2)cc1`, the Potency result was “inactive”.

As for `COC(=O)Nc1nc2ccc(Sc3ccccc3)cc2[nH]1`, the Potency was 517 nM (active) and 286 nM (active).

Take `COc1ccccc1C(=O)NCCC(=O)NN1C(=O)NC2(CCCCC2)C1=O`: the Potency entry is “inactive”.

`COc1ccccc1-n1cnc2cc(C(=O)NCC3CCCO3)ccc21` (stereo not drawn): the Potency entry was “inactive”.

`CC(C)[C@H](NC(=O)OCc1ccccc1)C(=O)OCc1ccccc1`: the Potency result was “inactive”.

Regarding `COC(=O)C1(S(=O)(=O)C2(C(=O)OC)CCCC2)CCCC1`, the Potency entry was “inactive”.

`COc1ccc(C(=O)COC(=O)Cn2cnc3c2c(=O)n(C)c(=O)n3C)c(OC)c1`: the Potency entry was “inactive”.

Turning to `Cc1c(O)cc2c(c1C)O[C@](C)(CCC[C@H](C)CCC[C@H](C)CCCC(C)C)CC2`, the Potency entry is “inactive”.

For `Cc1ccc(Cn2c(SCC(=O)N/N=C/c3ccccc3OCC(=O)O)nc3ccccc32)cc1`, the Potency result was “inactive”.

Regarding `COc1ccc(-c2noc(-c3ccc(N4CCN(c5ccccc5)CC4)c([N+](=O)[O-])c3)n2)cc1OC`, the Potency is 7.31 µM (active).

As to `Cc1cccc2c3c(ccc12)C1=C(C(=O)C3=O)C(C)CO1` (stereo not drawn), the Potency result was “inactive”.

Regarding `O=C1NC(Cc2ccccc2)c2nc3ccc(Br)cc3c(=O)n2-c2cc3ccccc3cc21` (stereo not drawn), the Potency is 7.31 µM (active).

Take `Cc1nc(NCCN)c(C#N)c2c1COC(C)(C)C2`: the Potency entry is “inactive”.

Turning to `O=C(Nc1ccccc1)c1nnsc1S(=O)(=O)c1ccc(Cl)cc1`, the Potency is 2.59 µM (active).

Take `Cc1c(C)n2c(SCC(=O)N3CCCC3)nnc2[nH]c1=O`: the Potency entry was “inactive”.

As for `CCCCCCNCCn1cnc2c(N)ncnc21`, the Potency result is “inactive”.

`Cc1cc(=O)oc2c3c(cc(OCC(=O)NCc4ccccn4)c12)OC(C)(C)CC3`: the Potency was 25.9 µM (active).

Take `Cc1nn(Cc2ccc(F)cc2)c(C)c1NC(=O)c1noc2c1CCc1ccccc1-2`: the Potency was 18.4 µM (active) and 16.4 µM (active).

In the case of `CC(C)CCn1cnc2c1c(=O)n(CC(=O)NC(N)=O)c(=O)n2Cc1ccccc1`, the Potency entry was “inactive”.

Consider `CN(C(=O)COc1nnc(-c2cccs2)c(-c2cccs2)n1)c1ccccc1`, for which the Potency is 18.4 µM (active).

Regarding `CSc1nnc(-c2ccncc2)n1CCCN1CCCC1=O`, the Potency result is “inactive”.

`Cc1cc(C)n(Cc2cnc(N3CCOCC3)s2)n1`: the Potency entry was “inactive”.

As to `COc1ccccc1N(CC(=O)Nc1ccccc1C(=O)N1CCCC1)S(C)(=O)=O`, the Potency result is “inactive”.

As for `CC(=O)c1c(OCC(=O)N(C)C2CCCCC2)ccc2c(C)cc(=O)oc12`, the Potency entry is “inactive”.

Take `Cc1cccc(NC(=O)Nc2ccc(OCc3ccccc3)cc2)n1`: the Potency result was “inactive”.

Turning to `COc1ccccc1NC(=O)C1=C(C)Nc2nnnn2C1c1cccc(Br)c1` (stereo not drawn), the Potency entry was “inactive”.

As to `COc1cccc(-c2cc(NC(C)=O)c3ncc(-c4cccc(C(C)=O)c4)n3c2)c1`, the Potency is 23.1 µM (active).

On to `OCc1n[nH]c(CO)n1`, for which the Potency entry was “inactive”.

Turning to `O=C(CNC(=O)[C@@H]1Cc2ccccc2CN1)NC1CCCCC1`, the Potency entry was “inactive”.

Turning to `COc1ccc(N2C(=O)CN=C2Nc2cccc(C)c2C)cc1OC`, the Potency entry was “inactive”.

For the compound `O=C(Cn1ncc2c3ccccc3n(Cc3ccccc3)c2c1=O)NCc1ccccn1`, the Potency entry is “inactive”.

Consider `COc1ccc(N2C(=O)CCC(C(=O)N(C)C3CCCCC3)C2c2ccc(OC)c(OC)c2)cc1` (stereo not drawn), for which the Potency result was “inactive”.

For `CCN(C(=O)Cn1c(=O)nc(-c2ccccc2)c2cc(Cl)ccc21)c1cccc(C)c1`, the Potency entry is “inactive”.

Turning to `Cc1cccc2cc(CN(C(=O)c3cccs3)c3ccccc3)c(=O)[nH]c12`, the Potency result was “inactive”.

As for `COc1cc(OC)c(NC(=O)c2c3c(nn2C)-c2ccccc2SC3)cc1Cl`, the Potency is 16.4 µM (active).

As to `CNc1[nH]ncc1[N+](=O)[O-]`, the Potency entry was “inactive”.

As to `Cc1occc1-c1nnc(SCC(=O)NC2(C#N)CCCC2)n1C`, the Potency entry was “inactive”.

For `Cc1cc(OC(=O)c2ccc(Cl)cc2)cc(=O)n1C`, the Potency entry is “inactive”.

`CN(C)C(CNC(=O)CCCOc1ccccc1)c1ccco1` (stereo not drawn): the Potency result is “inactive”.

Consider `CN1CCN(c2ccc(NC(=O)c3ccc4c(c3)[nH]c(=O)n4Cc3ccc(F)cc3)cc2)CC1`, for which the Potency is 29.1 µM (active).

On to `Cc1ccc(-c2nc(=N)sn2Cc2ccccc2)cc1`, for which the Potency was 4.47 µM (active).

As for `O=C(CCc1ccc(S(=O)(=O)N2CCOCC2)cc1)NN=C1CCCCCCC1`, the Potency entry was “inactive”.

Regarding `NNC(=O)C1CC(O)CN1S(=O)(=O)c1ccc(Cl)cc1` (stereo not drawn), the Potency entry was “inactive”.

In the case of `Cc1cccc(C(=O)OCC(=O)NC(C)C2CC3CCC2C3)c1O` (stereo not drawn), the Potency was 16.4 µM (active).

As to `COCCCNC(=O)c1c(F)c(F)c(F)c(F)c1F`, the Potency result is “inactive”.

With `O=C(c1ccncc1)N1CCN(S(=O)(=O)c2cc(C(F)(F)F)cc(C(F)(F)F)c2)CC1`, the Potency entry is “inactive”.

In the case of `CN(C)/N=C/c1cc(Cl)cc([N+](=O)[O-])c1O`, the Potency entry is “inactive”.

For the compound `CCN(CC)C(=O)c1nc[nH]c1C(=O)N(C)Cc1ccccc1`, the Potency entry is “inactive”.

On to `Cc1ccc(OC(=O)c2cncc(Br)c2)c(C)c1`, for which the Potency entry was “inactive”.

In the case of `CC1CCN(C(=O)Cn2nnnc2CN2CCOCC2)CC1`, the Potency result is “inactive”.

Regarding `CN(C)c1nc(=Nc2cccc(Cl)c2)ss1`, the Potency is 0.206 µM (active).

As for `O=C(/C=C/c1ccccc1Cl)Nc1ccc(S(=O)(=O)Nc2ncccn2)cc1`, the Potency result is “inactive”.

For the compound `O=C(Nc1c(Cl)cccc1Cl)C1CCC1`, the Potency entry is “inactive”.

Consider `O=C(O)c1ccc(COCC(F)(F)F)cc1`, for which the Potency entry is “inactive”.

For `CCNC(=O)CSc1nc(-c2ccccc2)cs1`, the Potency result is “inactive”.

On to `O=C(NCc1cc(F)cc(C(F)(F)F)c1)C1CCC(=O)N(C2CCCC2)C1` (stereo not drawn), for which the Potency result was “inactive”.

`NCCC[C@H](N)CC(=O)N[C@H]1CNC(=O)[C@H]([C@H]2C[C@H](O)NC(N)=N2)NC(=O)/C(=C/NC(N)=O)NC(=O)[C@H](CO)NC(=O)[C@H](CO)NC1=O` (β3hOrn-[Dap]SS[ΔAla(Z-3-ureido)][X11]; lactam 1-C): the Potency entry was “inactive”.

Take `COc1ccc(-n2nc(C(=O)NCCc3ccc(Cl)cc3)c3c4ccccc4n(C)c3c2=O)cc1Cl`: the Potency is 13 µM (active).

`CS(=O)(=O)N1CCC[C@@]2(CCN(c3ccncc3)C2)C1`: the Potency entry was “inactive”.

As for `O=C(Nc1ccccc1C(=O)NCCCn1ccnc1)c1ccc(Cl)cc1Cl`, the Potency entry is “inactive”.

On to `COc1ccccc1-c1nc(N2CCN(C)CC2)c2ccccc2n1`, for which the Potency entry is “inactive”.

On to `O=C(NC1CC(=O)N(c2ccc(Cl)cc2)C1)C1CCCC1` (stereo not drawn), for which the Potency entry is “inactive”.

Take `CCc1ccc(OCC(=O)OC(C)C(=O)NC2CC2)cc1` (stereo not drawn): the Potency entry is “inactive”.

Regarding `CCn1c(CSc2nc(C)cc(C)n2)nnc1SCC(N)=O`, the Potency result is “inactive”.

Turning to `O=S(=O)(Nc1cc(S(=O)(=O)N2CCOCC2)ccc1N1CCCC1)c1cccs1`, the Potency entry was “inactive”.

Consider `CCOc1ccc(NC(=O)CSc2ncnc3c2sc2ccccc23)cc1`, for which the Potency entry is “inactive”.

Turning to `C=CCn1c(SCC(=O)NC23CC4CC(CC(C4)C2)C3)nc(O)cc1=O`, the Potency result is “inactive”.

For `CC1(C)c2[nH]c3ccccc3c2C[C@H]2C(=O)N(N)CC(=O)N21`, the Potency result is “inactive”.

Take `O=C(NC(Nc1nc2ccc([N+](=O)[O-])cc2s1)(C(F)(F)F)C(F)(F)F)c1ccccc1`: the Potency is 0.461 µM (active).

Turning to `COc1ccc(N2C(=O)C(O)C2c2ccc(C)cc2)cc1` (stereo not drawn), the Potency result is “inactive”.

For `COc1ccccc1/C=C/C(=O)NC(=S)N1CCOCC1`, the Potency result is “inactive”.

`CCCCn1c(=O)c2oc3ccccc3c2n(CC(=O)Nc2ccccc2OC)c1=O`: the Potency result was “inactive”.

As to `CC(=O)c1c(C)n([O-])c2ccccc2[n+]1=O`, the Potency result was “inactive”.

With `Cc1nc(-c2ccc(F)cc2)c(CC(=O)N(C)CC(=O)Nc2c(C)cccc2C)s1`, the Potency result is “inactive”.

With `Cc1ccc(NC(=O)Nc2cccnc2)cc1`, the Potency result was “inactive”.

As for `O=C(O)c1cccc(NC(=O)c2cc(-c3cccc(Cl)c3)nc3ccccc23)c1`, the Potency result was “inactive”.

Take `COC(=O)C(C)NC(=O)COc1ccc2ccccc2c1` (stereo not drawn): the Potency result was “inactive”.

For the compound `Cc1cc(NC(=O)[C@H](C)NC(=O)c2ccco2)ccc1Br`, the Potency entry is “inactive”.

For `Cc1nnsc1C(=O)N/N=C/c1ccccc1Cl`, the Potency entry is “inactive”.

For `N=c1oc2ccccc2cc1C(=O)N/N=C/c1ccccc1`, the Potency result is “inactive”.
